Measured values as given in PubChem BioAssay (NCI).
The panel holds about 79,000 compounds, 15% with a hit somewhere; the sample as a whole holds those more often. Calls of active or inactive are those of the source. Cut-off read from the data, not from the text of the source: active = growth inhibition above about 70%; inactive = the rest.

assay: NCI Yeast Anticancer Drug Screen. Data for the sgs1 mgt1 strain (AID 161);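 note: 0% = growth of cultures given vehicle only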; details: S. cerevisiae sgs1 mgt1 strain, at 50.0 µM, stronger effect = higher value
How it was run: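 Test agents were incubated with a DNA-repair-mutant yeast strain. Growth was then read and compared against vehicle-treated controls.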

Structure (SMILES) | growth inhibition
COC1C2CCC1C(N=O)C2Br (stereo not given) | -3.1% (inactive)
CC(CO)(NC(=O)c1ccccc1)C(=O)O (stereo not given) | 22.5% (inactive)
COc1cc(-c2c(C)c(C)nc(OC)c2C#N)cc(OC)c1OC | -24% (inactive)
NC(Cc1ccc(B(O)O)cc1)C(=O)O (stereo not given) | -29.5% (inactive)
COc1cc2c(cc1OC)C1=Cc3cc(OC)c(OC)cc3C(C)N1C=C2 (stereo not given) | -26.6% (inactive)
CC(=O)N(CN1C(=O)CCC1C(=O)O)c1cccc(O)c1 (stereo not given) | -10.2% (inactive)
CC1SCCNC1=O (stereo not given) | -0.1% (inactive)
O=C1OCC/C1=C\c1cccc2ccccc12 | -3.45% (inactive)
COc1ccc(CSc2n[nH]c(=O)[nH]c2=S)cc1 | -10.4% (inactive)
O=C(Nc1ccccc1)Oc1ccc(Cl)cc1Cc1ccccc1 | 99.8% (active)
ClC1(Cl)CC1c1ccccc1 (stereo not given) | 6.8% (inactive)
CC(C)(C)c1cc2c(O)c(c1)Cc1cc(C(C)(C)C)cc(c1O)Cc1cc(C(C)(C)C)cc(c1O)Cc1cc(C(C)(C)C)cc(c1O)Cc1cc(C(C)(C)C)cc(c1O)Cc1cc(C(C)(C)C)cc(c1O)Cc1cc(C(C)(C)C)cc(c1O)Cc1cc(C(C)(C)C)cc(c1O)C2 | 7.3% (inactive)
Cc1cc2c(C)[nH]nc2c(C(=O)O)c1C | 6.35% (inactive)
NC(=O)CCn1ccc2ccccc21 | 0% (inactive)
CSC(=S)n1nc(-c2cccs2)c(N=Nc2ccc([N+](=O)[O-])cc2)c1C(F)(F)F | 19.9% (inactive)
C[C@]12CC[C@@H]3c4cc(C=O)c(OCc5ccccc5)cc4CC[C@H]3[C@@H]1CCC2OCc1ccccc1 (stereo not given in full) | 0.45% (inactive)
C[C@H](CCc1nc(C#N)c(N)o1)[C@H]1CC[C@H]2[C@@H]3[C@@H](O)CC4C[C@@H](O)CC[C@]4(C)[C@H]3C[C@@H](O)[C@]12C (stereo not given in full) | 10.7% (inactive)
CC(N)c1ccc2ccccc2c1O (stereo not given) | 8.8% (inactive)
O=C=Nc1ccc([N+](=O)[O-])cc1 | 1.2% (inactive)
O=C(O)/C(=C/c1ccccc1[N+](=O)[O-])c1cccs1 | 22.6% (inactive)

Structure (SMILES) | growth inhibition
O=C(O)c1ccc(/C=N\N(CCO)C2=NCCN2)cc1 | -23.8% (inactive)
O=C(OCCCCCCCCOC(=O)c1cccc([N+](=O)[O-])c1)c1cccc([N+](=O)[O-])c1 | 11.8% (inactive)
CCCCCCCC/C=C\CCCCCCCC(=O)NCCN(CCN)C(=O)CCCCCCC/C=C\CCCCCCCC | -16.8% (inactive)
CC1/C(=N/O)CC(c2ccccc2)N(N=O)C1c1ccccc1 (stereo not given) | 57.5% (inactive)
O=c1[nH]cc(COCC(O)CO)c(=O)[nH]1 (stereo not given) | -43.9% (inactive)
OC(COc1ccc(Cl)cc1Cl)CN1CCCC1 (stereo not given) | 17.7% (inactive)
OC(CCCCCCCCC(O)CN1CCCCC1)CN1CCCCC1 (stereo not given) | 5.45% (inactive)
Cc1ccc(S(=O)(=O)NC(CC(C)C)C(=O)O)cc1 (stereo not given) | -4.55% (inactive)
CC(=O)OCOC(=O)CN(CC(=O)OCOC(C)=O)Cc1cc2c(cc1OC(C)=O)Oc1cc(OC(C)=O)c(CN(CC(=O)OCOC(C)=O)CC(=O)OCOC(C)=O)cc1C21OC(=O)c2ccccc21 | 15.2% (inactive)
OCC1CC(c2ccccc2)=NO1 (stereo not given) | -11.2% (inactive)
Cn1c(N)cc(=O)n(C)c1=O | 18% (inactive)
CC(=O)Oc1cc(N(C)C)ccc1SC(Cl)(Cl)Cl | -12.1% (inactive)
O=[N+]([O-])c1ccc(CCCCCc2ccccc2)cc1 | 0.6% (inactive)
O=C(O)C1CC2(CCC1c1ccccc1)SCCS2 (stereo not given) | 12.1% (inactive)
O=[N+]([O-])c1ccc(C2=NN(c3ccccc3)C(c3ccccc3)C2)cc1 (stereo not given) | 0.5% (inactive)
COc1cc(C2CC(C)=C(C)CC2C(=O)O)cc(OC)c1OC (stereo not given) | 7.25% (inactive)
O=C(/C=C/c1c[nH]c2ccccc12)c1ccccc1[N+](=O)[O-] | 7.55% (inactive)
Cc1ccccc1OCC(O)CO (stereo not given) | -8.7% (inactive)
Cc1ccc(/C=N/NS(=O)(=O)c2ccccc2)cc1 | 15.6% (inactive)
N#CC1(c2ccccc2)OC1(C#N)c1ccccc1 (stereo not given) | -4.8% (inactive)

assay: NCI Yeast Anticancer Drug Screen. Data for the cln2 rad14 strain (AID 165);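 note: 0% = growth equal to vehicle treated cultures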; details: S. cerevisiae cln2 rad14 strain, at 50.0 µM, stronger effect = higher value
How it was run: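 The screen exposed genetically defined yeast (cln2 rad14) to test compounds and scored growth inhibition relative to vehicle-treated controls.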

Structure (SMILES) | growth inhibition
COC1C2CCC1C(N=O)C2Br (stereo not given) | -44.9% (inactive)
CC(CO)(NC(=O)c1ccccc1)C(=O)O (stereo not given) | 11.1% (inactive)
COc1cc(-c2c(C)c(C)nc(OC)c2C#N)cc(OC)c1OC | -19.1% (inactive)
NC(Cc1ccc(B(O)O)cc1)C(=O)O (stereo not given) | -7.4% (inactive)
COc1cc2c(cc1OC)C1=Cc3cc(OC)c(OC)cc3C(C)N1C=C2 (stereo not given) | -18.6% (inactive)
CC(=O)N(CN1C(=O)CCC1C(=O)O)c1cccc(O)c1 (stereo not given) | -5.7% (inactive)
CC1SCCNC1=O (stereo not given) | 7.3% (inactive)
O=C1OCC/C1=C\c1cccc2ccccc12 | 12.5% (inactive)
COc1ccc(CSc2n[nH]c(=O)[nH]c2=S)cc1 | -12.1% (inactive)
O=C(Nc1ccccc1)Oc1ccc(Cl)cc1Cc1ccccc1 | 99.8% (active)
ClC1(Cl)CC1c1ccccc1 (stereo not given) | -9.7% (inactive)
CC(C)(C)c1cc2c(O)c(c1)Cc1cc(C(C)(C)C)cc(c1O)Cc1cc(C(C)(C)C)cc(c1O)Cc1cc(C(C)(C)C)cc(c1O)Cc1cc(C(C)(C)C)cc(c1O)Cc1cc(C(C)(C)C)cc(c1O)Cc1cc(C(C)(C)C)cc(c1O)Cc1cc(C(C)(C)C)cc(c1O)C2 | 5.6% (inactive)
Cc1cc2c(C)[nH]nc2c(C(=O)O)c1C | 11.1% (inactive)
NC(=O)CCn1ccc2ccccc21 | -1.25% (inactive)
CSC(=S)n1nc(-c2cccs2)c(N=Nc2ccc([N+](=O)[O-])cc2)c1C(F)(F)F | 12.2% (inactive)
C[C@]12CC[C@@H]3c4cc(C=O)c(OCc5ccccc5)cc4CC[C@H]3[C@@H]1CCC2OCc1ccccc1 (stereo not given in full) | 2.9% (inactive)
C[C@H](CCc1nc(C#N)c(N)o1)[C@H]1CC[C@H]2[C@@H]3[C@@H](O)CC4C[C@@H](O)CC[C@]4(C)[C@H]3C[C@@H](O)[C@]12C (stereo not given in full) | 9.55% (inactive)
CC(N)c1ccc2ccccc2c1O (stereo not given) | -11.2% (inactive)
O=C=Nc1ccc([N+](=O)[O-])cc1 | -20.6% (inactive)
O=C(O)/C(=C/c1ccccc1[N+](=O)[O-])c1cccs1 | 21.1% (inactive)

Structure (SMILES) | growth inhibition
O=C(O)c1ccc(/C=N\N(CCO)C2=NCCN2)cc1 | -31.5% (inactive)
O=C(OCCCCCCCCOC(=O)c1cccc([N+](=O)[O-])c1)c1cccc([N+](=O)[O-])c1 | 8.15% (inactive)
CCCCCCCC/C=C\CCCCCCCC(=O)NCCN(CCN)C(=O)CCCCCCC/C=C\CCCCCCCC | -20.6% (inactive)
CC1/C(=N/O)CC(c2ccccc2)N(N=O)C1c1ccccc1 (stereo not given) | 18.8% (inactive)
O=c1[nH]cc(COCC(O)CO)c(=O)[nH]1 (stereo not given) | 3.95% (inactive)
OC(COc1ccc(Cl)cc1Cl)CN1CCCC1 (stereo not given) | 5.05% (inactive)
OC(CCCCCCCCC(O)CN1CCCCC1)CN1CCCCC1 (stereo not given) | 11% (inactive)
Cc1ccc(S(=O)(=O)NC(CC(C)C)C(=O)O)cc1 (stereo not given) | -34.2% (inactive)
CC(=O)OCOC(=O)CN(CC(=O)OCOC(C)=O)Cc1cc2c(cc1OC(C)=O)Oc1cc(OC(C)=O)c(CN(CC(=O)OCOC(C)=O)CC(=O)OCOC(C)=O)cc1C21OC(=O)c2ccccc21 | 14.8% (inactive)
OCC1CC(c2ccccc2)=NO1 (stereo not given) | -20.2% (inactive)
Cn1c(N)cc(=O)n(C)c1=O | 0.1% (inactive)
CC(=O)Oc1cc(N(C)C)ccc1SC(Cl)(Cl)Cl | -61.6% (inactive)
O=[N+]([O-])c1ccc(CCCCCc2ccccc2)cc1 | -75.2% (inactive)
O=C(O)C1CC2(CCC1c1ccccc1)SCCS2 (stereo not given) | 13.6% (inactive)
O=[N+]([O-])c1ccc(C2=NN(c3ccccc3)C(c3ccccc3)C2)cc1 (stereo not given) | -5.9% (inactive)
COc1cc(C2CC(C)=C(C)CC2C(=O)O)cc(OC)c1OC (stereo not given) | 30.1% (inactive)
O=C(/C=C/c1c[nH]c2ccccc12)c1ccccc1[N+](=O)[O-] | -7.7% (inactive)
Cc1ccccc1OCC(O)CO (stereo not given) | 22.2% (inactive)
Cc1ccc(/C=N/NS(=O)(=O)c2ccccc2)cc1 | -16.7% (inactive)
N#CC1(c2ccccc2)OC1(C#N)c1ccccc1 (stereo not given) | -22.2% (inactive)
